From PubChem BioAssay
In the library only some 19% were active in any assay of this set; here they are far more common.
TDP1 cell CPT: qHTS for Inhibitors of human tyrosyl-DNA phosphodiesterase 1 (TDP1): qHTS in cells in presence of CPT | 12% of 420,000 active | chicken DT40 Tdp1-/-;hTDP1 cells + 20 nM CPT, ATP luminescence, 48 h | Potency, µM (series often up to 46.2 µM), without a hit: at the highest dose activity change, negative = growth inhibition, hits mostly inhibitors | AID 686979, 2013; note: nearly all actives have a fitted effect of over 55% in size
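Chicken DT40 Tdp1-/- cells complemented with human TDP1, 400 cells/well, exposed to compounds plus 20 nM camptothecin for at least 48 h at 37 C; viability read as ATP content by CellTiter-Glo luminescence.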
TDP1 cell noCPT: qHTS for Inhibitors of human tyrosyl-DNA phosphodiesterase 1 (TDP1): qHTS in cells in absence of CPT; DT40 Tdp1-/- hTDP1 cells, no CPT, ATP luminescence, 48 h; Potency, µM (doses to about 46.2 µM), for inactives: top-dose activity change, negative = growth inhibition, most hits filed as inhibitors; 15% of 420,000 active; AID 686978, 2013; note: nearly all actives have a fitted effect of over 55% in size
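Compound effects on proliferation are scored in DT40 Tdp1-/-;hTDP1 cells in the absence of CPT. ATP levels (CellTiter-Glo luminescence) are recorded after a ≥48 hr, 37 °C incubation.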
HT1080-NT tox: qHTS for induction of synthetic lethality in tumor cells producing 2HG: qHTS for the HT-1080-NT fibrosarcoma cell line | 1.6% of 360,000 active | AID 686970, 2013 | Potency, µM (series often up to 46.1 µM), for inactives: at the highest dose activity, negative = less viability, most hits filed as cytotoxic | HT-1080-NT fibrosarcoma viability, CellTiter-Glo ATP luminescence, 48 h;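 note: NT is the 2HG producing partner of a matched IDH1 knockdown line; 0% = DMSO-treated cells and -100% = media-only wells without cells; nearly all actives have a fitted effect of over 55% in size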
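HT-1080-NT fibrosarcoma cells (2HG-overproducing), 750 cells/well in RPMI with 5% FBS, dosed after 2 h and incubated 48 h at 37C. CellTiter-Glo luminescence normalized to DMSO and no-cell wells; concentration-response curves fitted and classed.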
HT1080 IDH1KD tx: qHTS for induction of synthetic lethality in tumor cells producing 2HG: qHTS for the HT-1080-IDH1KD cell line; 2% of 360,000 active; Potency, µM (top dose mostly 46.1 µM), for inactives: at the top dose activity, negative = toxicity, usual class: cytotoxic; HT-1080 IDH1 knockdown viability, ATP luminescence, 48 h;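 note: 0% = DMSO wells and -100% = cell-free medium wells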
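Using the IDH1-knockdown HT-1080 line run in the same batch and compound series as the NT line, viability after 48 h at 37 °C was determined by CellTiter-Glo luminescence and expressed as % activity.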
KB-3-1 tox: qHTS assay for MDR1-selective chemotherapeutics: Primary screen using the parental adenocarcinoma cell KB-3-1; KB-3-1 viability, CellTiter-Glo ATP luminescence, 72 h; Potency, µM (series often up to 46.1 µM), usual class: cytotoxic; 1.4% of 400,000 active; AID 1347075, 2019; note: nearly all actives have a fitted effect of over 60% in size
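Cells are dispensed, compounds pinned in, plates held at 37 °C for 72 h, then CellTiter-Glo is added and luminescence read after 10 minutes. Cell line: parental KB-3-1 in phenol-red-free DMEM, 10% FBS.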
KB-V1 cytotox: qHTS assay for MDR1-selective chemotherapeutics: Primary screen using the drug-selected MDR subline cells KB-V1; 3.4% of 400,000 active; KB-V1 MDR cells viability, CellTiter-Glo, 72 h; Potency, µM (titrated, usually from 46.1 µM), actives largely listed as cytotoxic; note: nearly all actives have a fitted effect of over 60% in size
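Compound-treated KB-V1 multidrug-resistant cells, 72 h, 37 degrees C; viability by CellTiter-Glo. Fitted qHTS curves give the values.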
An asterisk follows results filed as active; i = inactive; ? = inconclusive; / = no result shown. Calls come from the whole dose curve; as a rule, active = well fitted curve in the direction sought with a large enough effect; inconclusive = small, poorly fitted or top-dose-only effect, or another doubt; inactive = no such curve, though single readings can be large; an effect the other way counts as inactive or inconclusive. Unless noted, % is set by controls: 0 for no effect and ±100 for the full control effect; potency is the fitted concentration of half-maximal effect.

SMILES	TDP1 cell CPT	TDP1 cell noCPT	HT1080-NT tox	HT1080 IDH1KD tx	KB-3-1 tox	KB-V1 cytotox
O=C(NC1CC1)c1ccc(CSCc2ccc(Cl)cc2)o1	?	21µM*	-20%	-21%	i	?
CCOC(=O)n1c(=O)[nH]c2ccc(Br)cc21	0%	18µM*	18%	12%	i	i
CC(=O)c1c(C)oc2ccc(N(C(=O)c3ccncc3)S(=O)(=O)c3ccc(F)cc3C)cc12	10µM*	7.3µM*	/	/	?	i
COc1ccc(C[C@](C)(N)C(=O)O)cc1OC	-25%	2.3µM*	?	-4%	i	i
CCn1c(SCC(=O)N2CCCCC2)nc2c(c1=O)SC(C)C2 (configuration not stated)	?	?	13%	2%	i	i
COc1ccc(CNC(=O)C[C@H]2C(=O)N(CCc3ccccc3)C[C@@H]2Cc2ccccc2)cc1	16µM*	22µM*	3%	-1%	?	?
CC(=O)c1sc2nc(C)c3c(c2c1N)CCCC3	0%	?	-1%	-13%	?	?
O=S(=O)(c1ccc(Cl)cc1)c1nc(-c2ccco2)oc1SCc1ccccc1F	23µM*	16µM*	/	/	i	i
CN(C)C(=O)CSc1nnc([C@H](Cc2c[nH]c3ccccc23)NC(=O)OC(C)(C)C)o1	-8%	-18%	-3%	10%	i	13µM*
Cc1ccccc1OCC(=O)N/N=C/c1cn(C)c2ccccc12	12%	-23%	0%	0%	i	i
O=C(Nc1ccc2oc(-c3ccc4ccccc4c3)nc2c1)c1cccc(Cl)c1Cl	8.2µM*	5.2µM*	/	/	i	i
O=C(CN1C(=O)COc2ccc(S(=O)(=O)N3CCCC3)cc21)N1CCN(c2ccc(F)cc2)CC1	/	/	/	/	i	?
CN(C)C(=O)c1cccc(-c2cc(NC=O)c3ncc(-c4ccc(F)c(Cl)c4)n3c2)c1	16µM*	23µM*	?	?	i	i
Cc1ccc(-n2nnnc2CNC(=O)C(C)(C)C)cc1C	-11%	-10%	/	/	/	/
COc1ccc(NC(=O)C[C@H]2C(=O)N(C3CCCCC3)C[C@@H]2c2ccc(OC)cc2)cc1	?	?	-2%	0%	i	?
CCOCCCNC(=O)NC(C)c1c(-n2cccc2)sc2c1CCN(CC)C2 (configuration not stated)	13µM*	16µM*	/	/	/	/
CC(=O)Nc1ccc2nc(CN3CCN(Cc4ccc(F)cc4)C(CCO)C3)ccc2c1 (configuration not stated)	-28%	?	3%	2%	i	?
